Measurements reported in PubChem BioAssay (NCI).
The panel holds about 79,000 compounds, 15% with a hit somewhere; the sample as a whole holds those more often. Unmarked numbers belong to inactive results. Calls of active or inactive are those of the source. No stated cut-off is given here; in the data, active means growth inhibition above about 70%; inactive means the rest.

Experiments:
[1] = NCI Yeast Anticancer Drug Screen. Data for the rad50 strain (AID 155);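 further: 0% = growth of vehicle-only cultures of the same strain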; conditions: S. cerevisiae rad50 strain growth inhibition, stronger effect = higher value
In short: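 Growth of the mutant yeast was measured after compound exposure and referenced to vehicle-treated cultures.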

[2] = NCI Yeast Anticancer Drug Screen. Data for the mec2-1 strain (AID 157); conditions: S. cerevisiae mec2-1 strain, stronger effect = higher value
In short: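 Yeast mec2-1 mutant treated with compound. Readout: growth inhibition vs vehicle controls.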

[3] = NCI Yeast Anticancer Drug Screen. Data for the sgs1 mgt1 strain (AID 161);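 further: 0% = growth of cultures given vehicle only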; conditions: S. cerevisiae sgs1 mgt1 strain, stronger effect = higher value
In short: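 Genetically altered yeast, compound exposure, growth inhibition relative to vehicle.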

[4] = NCI Yeast Anticancer Drug Screen. Data for the cln2 rad14 strain (AID 165);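 further: 0% = growth equal to vehicle treated cultures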; conditions: S. cerevisiae cln2 rad14 strain, stronger effect = higher value
In short: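 cln2 rad14 yeast strain; compound exposure; growth inhibition read vs vehicle controls.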

[5] = NCI Yeast Anticancer Drug Screen. Data for the bub3 strain (AID 167); conditions: S. cerevisiae bub3 mutant strain, stronger effect = higher value
In short: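 Whole-cell yeast assay. The mutant strain was incubated with compounds, and growth inhibition was determined by comparison with vehicle-treated cells.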

[6] = NCI Yeast Anticancer Drug Screen. Data for the mlh1 rad18 strain (AID 175); conditions: S. cerevisiae mlh1 rad18 strain growth inhibition, stronger effect = higher value
In short: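 Yeast w/ defined DNA-repair lesions; compound exposure; growth vs vehicle controls → % inhibition.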

[7] = at 5.0 µM (retest, dose inferred, filed as 0.5)
[8] = at 50.0 µM (retest, dose inferred, filed as 5.0)

SMILES	growth inhibition [1, 7]	growth inhibition [1, 8]	growth inhibition ([1]; at 50.0 µM)	growth inhibition [2, 7]	growth inhibition [2, 8]	growth inhibition ([2]; at 50.0 µM)	growth inhibition [3, 7]	growth inhibition [3, 8]	growth inhibition ([3]; at 50.0 µM)	growth inhibition [4, 7]	growth inhibition [4, 8]	growth inhibition ([4]; at 50.0 µM)	growth inhibition [5, 7]	growth inhibition [5, 8]	growth inhibition ([5]; at 50.0 µM)	growth inhibition [6, 7]	growth inhibition [6, 8]	growth inhibition ([6]; at 50.0 µM)
CC(=O)c1cc(-c2ccc(C)cc2)nc2c(C)cc(C)cc12	5%	15%	32.9%	5%	33%	60.5%	6%	32%	-9.2%	1%	41%	76.8% (active)	10%	40%	95.2% (active)	27%	41%	94.2% (active)
Cc1[nH]c2ccccc2c1C(c1ccccc1)c1c(C)[nH]c2ccccc12	2%	92% (active)	71.6% (active)	1%	98% (active)	83% (active)	10%	97% (active)	87.2% (active)	0%	97% (active)	81% (active)	-1%	97% (active)	83.5% (active)	20%	97% (active)	94.7% (active)
O=C(CC1(O)C(=O)Nc2c(Cl)cc(Cl)cc21)c1ccc(Cl)cc1 (stereo not given)	0%	87% (active)	85% (active)	-1%	91% (active)	70.3% (active)	3%	98% (active)	81% (active)	-3%	96% (active)	82.5% (active)	-3%	93% (active)	71.5% (active)	-1%	97% (active)	93.8% (active)
O=C(O)c1c(Cl)c(Cl)c(Cl)c(Cl)c1-c1c2cc(I)c(=O)c(I)c-2oc2c(I)c(O)c(I)cc12	75% (active)	98% (active)	91.3% (active)	99% (active)	99% (active)	92.1% (active)	82% (active)	98% (active)	91.6% (active)	98% (active)	97% (active)	90.2% (active)	98% (active)	98% (active)	91.4% (active)	97% (active)	97% (active)	91.2% (active)
C[n+]1c(/C=C/c2ccc([N+](=O)[O-])cc2)ccc2ccccc21	6%	85% (active)	42%	-2%	89% (active)	60.8%	2%	77% (active)	69.7%	12%	77% (active)	82.7% (active)	-2%	92% (active)	11.7%	16%	92% (active)	80.2% (active)
COc1ccc2c(C)cc(N/N=C/c3ccc(OC)c4ccccc34)nc2c1	27%	98% (active)	89.7% (active)	51%	99% (active)	36.8%	66%	99% (active)	91% (active)	0%	99% (active)	35.5%	9%	99% (active)	52%	42%	98% (active)	39.9%
CC(=O)OCc1ccc(O)c2ncccc12	-127%	74% (active)	95.7% (active)	-49%	83% (active)	94% (active)	-51%	45%	54.2%	-44%	75% (active)	41%	-56%	74% (active)	67.1%	-103%	54%	55%
Cc1cccc(/C=N/Nc2cc(C)c3ccccc3n2)n1	10%	89% (active)	96.8% (active)	10%	96% (active)	89.2% (active)	16%	96% (active)	97.8% (active)	5%	86% (active)	82.3% (active)	-5%	95% (active)	93.6% (active)	14%	96% (active)	82.8% (active)
O=C1CCSC(=S)N1c1ccc(N=Nc2ccccc2)cc1	57%	94% (active)	75.4% (active)	9%	91% (active)	97.6% (active)	20%	94% (active)	97.2% (active)	11%	13%	84% (active)	0%	4%	93.5% (active)	18%	94% (active)	94.5% (active)
NNCc1cc(Cl)c2cccnc2c1O	18%	96% (active)	98.8% (active)	6%	99% (active)	98.8% (active)	7%	98% (active)	98.5% (active)	-8%	98% (active)	97.5% (active)	-1%	98% (active)	99% (active)	9%	98% (active)	98.7% (active)
CCCCCCC(C)OC(=O)/C=C/c1ccccc1 (stereo not given)	4%	4%	33.5%	-2%	1%	14.2%	5%	10%	11.9%	0%	1%	39.4%	2%	13%	17.5%	19%	-6%	26.9%
Cn1c(-c2ccc(/C=N/NC(N)=NCCCCCCN=C(N)N/N=C/c3ccc(-c4c[n+]5ccccc5n4C)cc3)cc2)c[n+]2ccccc12	97% (active)	98% (active)	98.2% (active)	97% (active)	98% (active)	96.8% (active)	97% (active)	98% (active)	97.2% (active)	95% (active)	98% (active)	89.3% (active)	97% (active)	99% (active)	97.3% (active)	97% (active)	98% (active)	97.7% (active)
CCOC(=O)C(C(C)=O)C1=C(Cl)C(=O)c2ccccc2C1=O (stereo not given)	94% (active)	100% (active)	99.3% (active)	89% (active)	100% (active)	99.5% (active)	96% (active)	100% (active)	99.5% (active)	77% (active)	100% (active)	89.7% (active)	96% (active)	100% (active)	97.5% (active)	84% (active)	99% (active)	99.3% (active)
CCCc1cc(=O)oc2c3c(c4c(c12)OC(C)(C)CC4)O[C@H](C)[C@@H](C)[C@H]3O	8%	94% (active)	83.5% (active)	17%	97% (active)	90.5% (active)	14%	96% (active)	89.2% (active)	18%	95% (active)	88.7% (active)	23%	96% (active)	86.8% (active)	10%	95% (active)	86.5% (active)
Cc1ccc(N=NC(C(=O)c2ccccc2)C(=O)c2ccccc2)cc1	7%	94% (active)	93% (active)	-3%	97% (active)	93.3% (active)	14%	92% (active)	91.3% (active)	7%	94% (active)	87.9% (active)	-3%	95% (active)	93.1% (active)	-2%	95% (active)	92.5% (active)
Cc1c(N)cc(I)cc1[N+](=O)[O-]	2%	12%	-4.65%	9%	7%	4.2%	0%	63%	12.8%	6%	-11%	-32.7%	-8%	2%	56.8%	-5%	10%	13.8%
CCOC(=O)C(NC(=O)C(CO)n1c(-c2ccccc2)c(-c2ccccc2)oc1=O)C(=O)OCC (stereo not given)	7%	42%	43.6%	2%	19%	26.4%	-2%	35%	41.5%	-1%	51%	-1.9%	1%	51%	22.2%	1%	20%	53.1%
CCCCCCCCC(=O)NCCN(CCN)C(=O)CCCCCCCC	-82%	97% (active)	90.2% (active)	-43%	98% (active)	93.1% (active)	-33%	97% (active)	91.7% (active)	-24%	98% (active)	89.9% (active)	-47%	97% (active)	90.1% (active)	-68%	97% (active)	90% (active)
O=C(/C=C/c1ccccc1)C1(c2ccccc2)CC1	-125%	-56%	79.8% (active)	-51%	-42%	60.9%	-53%	-2%	68.9%	-55%	-34%	-21.4%	-58%	39%	44.5%	-115%	-93%	66.5%
O=C1NOCC1N=Cc1cc(Cl)ccc1O (stereo not given)	9%	65%	75.8% (active)	3%	30%	16.9%	-7%	35%	26.9%	0%	38%	23.4%	6%	61%	58.9%	9%	78% (active)	84% (active)
